Measured values from PubChem BioAssay (EPA / NIEHS).
Results filed as inconclusive are left out. The source made the active and inactive calls. How the source made its calls: active means hit-call score of the fitted dose curve at least 0.9, where 1 is the maximum; inconclusive means response in the unintended direction; inactive means score below 0.9.

read-out: ABC Transporter (ABCB1), ABCB1 (gene 5243); assay: CLD_ABCB1_48hr: CellzDirect (CLD) Gene Expression Assay for ABC Transporter (ABCB1) at 48 hours (AID 2283695);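 on AC50: potency for induction meaning increase of mRNA over DMSO vehicle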
Protocol: CLD_48hr is a cell-based, multiplexed-readout assay that uses hepatocyte, a human liver primary cell, with measurements taken at 48 hours after chemical dosing in a 96-well plate.CLD_ABCB1_48hr is one of 16 assay component(s) measured or calculated from the CLD_48hr assay. It is designed to make measurements of mRNA induction, a form of inducible reporter, as detected with chemiluminescence signals by Quantitative Nuclease Protection Assay (qNPA) technology.Data from the assay component CLD_ABCB1_48hr was analyzed at the endpoint, CLD_ABCB1_48hr, in the positive analysis fitting direction relative to DMSO as the negative control and baseline of activity. Using a type of inducible reporter, gain-of-signal activity can be used to understand changes in the reporter gene as they relate to the gene ABCB1. Furthermore, this assay endpoint can be referred to as a primary readout. To generalize the intended target to other relatable targets, this assay endpoint is annotated to the transporter intended target family, where subfamily is ABC transporter.
Human hepatocyte cultures were treated daily for two consecutive days with fresh dosing solutions containing appropriate concentrations of the 320 ToxCast chemicals (chemical identities were blinded to CellzDirect and other ToxCast collaborators), vehicle control (0.2% DMSO), and positive control inducers as summarized in Table 1. Due to the large number of treatment groups and chemicals examined, the ToxCast chemicals were divided into two groups (spanning two independent cultures of hepatocytes from separate donor preparations (Hu778: ToxCast plates 1 and 2; Hu776: ToxCast plates 3 and 4). Each preparation of human hepatocyte cultures was treated with respective vehicle control, medium only control, set of six positive controls/reference chemicals for the five hepatic receptor pathways, and a subset of eight of the ToxCast chemicals (indoxacarb, pyrithiobac-sodium, norflurazon, cyhalofop-butyl, methomyl, thiram, acetochlor, and propiconazole). These replicate data, coupled with internal replicates designed within the blinded ToxCast chemical library, provided additional data to evaluate interindividual differences between hepatocyte preparations and their potential impact on chemical profiles.Cell morphology and integrity were evaluated using phase-contrast microscopy as an indicator of hepatocyte cell health (Tyson & Green, 1987). Cultures for each treatment group (i.e., media, vehicle [0.2% DMSO], positive control inducers [multiple concentrations], and the ToxCast chemicals [multiple concentrations]) were observed and cell morphology was assessed relative to vehicle control cultures at each harvest time point (0, 6, 24, or 48 h). […] Images were evaluated at the conclusion of the study to assess changes in cell integrity and account for the effects of chemical exposure on uncharacteristic changes in concentration-dependent gene expression profiles. The results from these determinations of apparent cytotoxicity were annotated (yes/no) alongside the corresponding qNPA data for reference.At the conclusion of each treatment period, hepatocyte cultures (96-well) were washed with 1 volume of HBSS, lysed by addition of 25 ul ArrayPlate lysis buffer (HTG, Tucson, AZ), and 70 ul/well of Denaturation Oil, denatured by incubation at 95C for 10 min, and frozen at approximately -70C until analysis by nuclease protection assay (qNPA) (Roberts et al., 2007). For qNPA analysis, cell lysates were thawed at 50C for approximately 30 min, qNPA probes were added, and samples were incubated at 95C for 10 min to begin the detection process by denaturing the target RNA, dissociating the duplexes and secondary structure hybridization. At the conclusion of the hybridization period, S1 nuclease reagent was added to each sample to digest all nonprotected nucleotides at 50C for 60-90 min. […]

SMILES | AC50 | outcome
CCCN(CCOc1c(Cl)cc(Cl)cc1Cl)C(=O)n1ccnc1 | 20 µM (active) | –
CCS(=O)(=O)c1cccnc1S(=O)(=O)NC(=O)Nc1nc(OC)cc(OC)n1 | – | inactive
Cc1cc(C)nc(NC(=O)NS(=O)(=O)c2ccccc2C(=O)OC2COC2)n1 | – | inactive
CCOc1nc(NC)nc(NC(=O)NS(=O)(=O)c2ccccc2C(=O)OC)n1 | – | inactive
O=C(O)CCCOc1ccc(Cl)cc1Cl | – | inactive
ClC1C(Cl)C(Cl)C(Cl)C(Cl)C1Cl (stereo not drawn) | – | inactive
CCCN(CCC)c1c([N+](=O)[O-])cc(C(F)(F)F)cc1[N+](=O)[O-] | – | inactive
O=S(=O)(O)C(F)(F)C(F)(F)C(F)(F)C(F)(F)C(F)(F)C(F)(F)C(F)(F)C(F)(F)F | – | inactive
CNC(=O)Oc1cccc(N=CN(C)C)c1 | – | inactive
CCOCN(C(=O)CCl)c1c(C)cccc1CC | – | inactive
O=[N+]([O-])/N=C1\NCCN1Cc1ccc(Cl)nc1 | – | inactive
CCC(C)(C)C(=O)OC1=C(c2ccc(Cl)cc2Cl)C(=O)OC12CCCCC2 | – | inactive
CC1(c2ccc(Oc3ccccc3)cc2)OC(=O)N(Nc2ccccc2)C1=O (stereo not drawn) | – | inactive
COC(=O)c1ccccc1S(=O)(=O)NC(=O)Nc1nc(C)nc(OC)n1 | – | inactive
O=S1OCC2C(CO1)C1(Cl)C(Cl)=C(Cl)C2(Cl)C1(Cl)Cl (stereo not drawn) | 29.4 µM (active) | –
Oc1cc(Cl)ccc1Oc1ccc(Cl)cc1Cl | – | inactive
O=C(O)C(F)(F)C(F)(F)C(F)(F)C(F)(F)C(F)(F)C(F)(F)C(F)(F)F | – | inactive
C#CCN1C(=O)COc2cc(F)c(N3C(=O)C4=C(CCCC4)C3=O)cc21 | – | inactive
COP(=S)(OC)Oc1ccc([N+](=O)[O-])cc1 | – | inactive

SMILES | AC50 | outcome
C[C@H]1[C@H](c2ccc(Cl)cc2)SC(=O)N1C(=O)NC1CCCCC1 | 35.5 µM (active) | –
CCC(C)Nc1c([N+](=O)[O-])cc(C(C)(C)C)cc1[N+](=O)[O-] (stereo not drawn) | – | inactive
CCC(C)(NC(=O)c1cc(Cl)c(C)c(Cl)c1)C(=O)CCl (stereo not drawn) | – | inactive
N#CN | – | inactive
COc1cc(OC)nc(NC(=O)NS(=O)(=O)c2cc(NC=O)ccc2C(=O)N(C)C)n1 | – | inactive
CC(C)(C)C(O)C(Oc1ccc(Cl)cc1)n1cncn1 (stereo not drawn) | – | inactive
CCOC1Oc2ccc(OS(C)(=O)=O)cc2C1(C)C (stereo not drawn) | – | inactive
CC(C)N(C(=O)COc1nnc(C(F)(F)F)s1)c1ccc(F)cc1 | – | inactive
O=C1c2ccccc2C(=O)N1SC(Cl)(Cl)Cl | – | inactive
CNC(=O)/C=C(\C)OP(=O)(OC)OC | – | inactive
CC(C)(C)C(O)/C(=C\c1ccc(Cl)cc1Cl)n1cncn1 (stereo not drawn) | 31.3 µM (active) | –
COP(=O)(OC)OC=C(Cl)Cl | – | inactive
CCc1ccc(C(=O)NN(C(=O)c2cc(C)cc(C)c2)C(C)(C)C)cc1 | – | inactive
CC[C@H](C)[C@H]1O[C@]2(C=C[C@@H]1C)C[C@@H]1C[C@@H](C/C=C(\C)[C@@H](O[C@H]3C[C@H](OC)[C@@H](O[C@H]4C[C@H](OC)[C@@H](O)[C@H](C)O4)[C@H](C)O3)[C@@H](C)/C=C/C=C3\CO[C@@H]4[C@H](O)C(C)=C[C@@H](C(=O)O1)[C@]34O)O2 (tested in a mixture with another compound) | 1.01 µM (active) | –
CNC(=O)Oc1ccccc1OC(C)C | – | inactive
CCN(CC)C(=O)SCc1ccc(Cl)cc1 | – | inactive
O=C(O)COc1ccc(Cl)cc1Cl | – | inactive
Cc1[nH]c(=O)n(C(C)(C)C)c(=O)c1Cl | – | inactive
CNC(=O)CSP(=S)(OC)OC | – | inactive
